PubChem BioAssay (NCI)
About 79,000 compounds went through this panel and 15% of them were active in at least one assay; those are over-represented in the sample as a whole. The source made the active and inactive calls. Cut-off read from the data, not from the text of the source: active = growth inhibition above about 70%; inactive = the rest.

Experiment: NCI Yeast Anticancer Drug Screen. Data for the sgs1 mgt1 strain (AID 161);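 note: 0% = growth of cultures given vehicle only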
Details: S. cerevisiae sgs1 mgt1 strain, at 50.0 µM, active compounds read high
Procedure, shortened: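 Mutant yeast exposed to compound; growth scored against vehicle-only wells.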

Structure (SMILES)	growth inhibition
c1ccc2nc3ccccc3nc2c1	28.4% (inactive)
O=C(NCCCl)Nc1c2ccccc2nc2ccccc12	24.5% (inactive)
CC1=C2CCC3C(CCC4(C)C(C(C)CCCC(C)C)CCC34)C2(C)CCC1=O (centres undefined)	16.4% (inactive)
Cc1cccc(Cl)c1NC(=O)/C=C/c1ccccc1	1.1% (inactive)
O=C1/C(=C/c2ccc(Cl)cc2)CSC/C1=C\c1ccc(Cl)cc1	9.35% (inactive)
CCOC(=O)c1c(N)sc2c1CCCCC2	52% (inactive)
CC(C)NC(=O)O/N=C1\CCC2[C@@H]3CC=C4C[C@@H](OC(=O)NC(C)C)CC[C@]4(C)C3CC[C@]12C (some centres undefined)	92.3% (active)
COc1ccc2c(c1)c(=O)c1c(NCCN(C)C)ccc3nnn2c31	10.2% (inactive)
CCCC(=O)N(C(=O)CCC)C1=C(Cl)C(=O)c2ccccc2C1=O	75.1% (active)
CN(C)C1C=CCC(c2ccccc2)C1[N+](=O)[O-] (centres undefined)	98.5% (active)
CC(=O)NC1C(=O)CC(c2ccccc2)N(C)C1c1ccccc1 (centres undefined)	25.3% (inactive)
CCCCC#CCCOC(=O)C#CCCCC	-0.85% (inactive)
CC1C[C@]2(C)C(=S)Nc3ccccc3[C@@H]2Nc2ccccc21 (some centres undefined)	48.8% (inactive)
O=[N+]([O-])/C=C/c1c[nH]c2c1ccc1ccccc12	94.2% (active)
CCC[CH2][Sn]([S][Sn]([CH2]CCC)([c]1ccccc1)[c]1ccccc1)([c]1ccccc1)[c]1ccccc1	99.5% (active)
CCN(CC)CCCCNc1ccc(Cl)cc1	53.9% (inactive)
C[n+]1c(/C=C\c2ccccc2)sc2ccccc21	88.7% (active)
Cc1nnc2nc3c(nn12)c1ccccc1n3C	15.8% (inactive)
CS(=O)c1cc(=O)c2ccccc2s1 (centres undefined)	99.3% (active)
COC(=O)C1=C(C)NC(C)=C(C(=O)OC)C1c1ccc(NCc2ccccc2)c([N+](=O)[O-])c1	12.3% (inactive)

Structure (SMILES)	growth inhibition
C/C(=N/NC(=S)Nc1ccccc1Cl)c1ccccn1	81.3% (active)
Nc1ccccc1Sc1ccc(C(F)(F)F)cc1[N+](=O)[O-]	99.2% (active)
COc1ccc2nc(-c3ccc(Cl)cc3)[nH]c2c1	80.5% (active)
Cc1c(C)c(C)c(C(=O)c2ccccc2C(=O)NCCSC(C)(C)C)c(C)c1C	83.3% (active)
COC(=O)C(=O)C(C(=O)Nc1cccc(C)c1C)C1Sc2ccccc2NC1=O (centres undefined)	69.5% (inactive)
Cc1nc2c(O)c3c(c(O)c2nc1C)C1C=CC3CC1	77.5% (active)
C[C@]12CCC(=O)C=C1CC[C@@H]1[C@@H]2[C@@H](O)C[C@@]2(C)[C@H]1CC[C@]2(O)C(=O)COC(=O)CCC1CCCC1	82% (active)
CC(=O)OCCc1ccc(CCc2ccccc2)cc1	18.6% (inactive)
COc1cc2c(cc1OC)C(=O)C(C)(c1ccccc1)NC2 (centres undefined)	92.4% (active)
CCCCCCC(/C=C/c1c(Cl)cccc1Cl)=N\O	91.3% (active)
O=C1OC(c2ccc(O)cc2)=C(c2ccccc2)C1c1ccccc1 (centres undefined)	99.5% (active)
c1cc[c]([Ge]([O]c2cccc3cccnc23)([c]2ccccc2)[c]2ccccc2)cc1	67.5% (inactive)
CCCCCCCCCCCCCCCCCCOP(=O)([O-])OCC[N+](C)(C)C	92.5% (active)
Cc1noc(NS(=O)(=O)c2ccc(NCc3c4ccccc4nc4cc(Cl)ccc34)cc2)c1C	98.5% (active)
CCC(=NCCCCCCN=C(CC)c1cc(C)cc([N+](=O)[O-])c1O)c1cc(C)cc([N+](=O)[O-])c1O.[Fe]	72.2% (active)
O=C(O)c1ccc([N+](=O)[O-])cc1.[Ag]	99.5% (active)
O=C1C(=O)c2ccccc2C(O)=C1C(c1ccccc1)c1ccccc1	82.5% (active)
CC(=O)SC1C(=O)N(C)C(SC(C)=O)C(=O)N1C (centres undefined)	96.6% (active)
COc1ccc2c(c1)CN([C@@H](C)[C@H]1CC[C@H]3[C@@H]4CC[C@H]5C[C@@H](O)CC[C@]5(C)[C@H]4CC[C@]13C)CO2	99.2% (active)
